Source: PubChem BioAssay (NCI)
Compounds without any hit were thinned out: in the full panel of roughly 83,000, 20% have a hit.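 Single-concentration screen, 48 h exposure, 96-well plates. Endpoint: percent growth. Below 10 = active.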 Values without a mark were called inactive. Active and inactive are the calls of the source.

System: OVCAR-8 ovarian
Assay: NCI-60 one-dose screen, 48 h (100 = growth as untreated, 0 = no growth, -100 = all killed)
Conditions: 10 µM unless noted

SMILES | growth
Nc1cc2ccccc2c(=O)n1NC(=O)c1ccc(I)cc1 | 101%
CC(=O)Nc1cccc(Nc2nc(N[C@H]3CCCc4ccccc43)c3ccccc3n2)c1 | 103%
CCN(CC)C(=O)N/C(N)=N/c1nc2ccccc2s1 | 55.5%
O=C(O)c1cccc(-c2ccc(/C=N/NC(=O)c3[nH]c4ccc(Br)cc4c3-c3ccccc3)o2)c1 | 66.4%
NS(=O)(=O)c1ccc(-n2cc(-c3cccc(NC(=O)c4cc(C(F)(F)F)cc(C(F)(F)F)c4)c3)nn2)cc1 | 40.7%
C[C@H](Nc1nc(NCCc2ccccc2)nc2ccccc12)c1ccccc1 | -78.6% (active)
C(=C\c1cc(/C=C/c2ccccc2)c2ccccc2n1)/c1ccccc1 | 78.4%
C=C1CC[C@@H]2[C@]3(C)COC(c4cn(-c5ccccc5)nc4-c4ccccc4)O[C@@H]3CC[C@@]2(C)[C@@H]1C/C=C1/C(=O)OC[C@H]1O (stereo partly drawn) | -49.5% (active)
N#Cc1c(-c2cccc3ccccc23)cc(-c2cccc(OCC(=O)O)c2)[nH]c1=O | 98.9%
O=C(/C=C/c1cccc(OCc2ccc(F)cc2)c1)c1nc2ccccc2[nH]1 | 83.2%
CCOC(=O)C1=C(N)N(c2ccccc2)C2=C(C(=O)CC(C)(C)C2)C1c1cccc(Cl)c1Cl (stereo not drawn) | 59.4%
CC(C)c1ccc2c(N)c(C(=O)Nc3ccc(C(F)(F)F)cn3)sc2n1 | 63.8%
COc1ccc2cc([C@H](C)C(=O)N/N=C/c3ccc(Br)cc3)ccc2c1 | 105%
CC(=O)Oc1ccccc1C(=O)[Se]CC(=O)Nc1cccc(C(F)(F)F)c1 | -46.6% (active)
COc1ccc(NC(=O)c2sc3nc(C(C)C)ccc3c2N)cc1 | 89.1%
CC1=C(C(=O)OCc2ccccc2)C(c2c(O)cc(O)cc2O)n2c(nc3ccccc32)N1 (stereo not drawn) | 77.9%
N#Cc1ccc(/C=N/NC(=O)c2[nH]c3ccc(Br)cc3c2-c2ccccc2)o1 | -21.9% (active)
CC1=C(C(=O)OC(C)C)C(c2cccc(O)c2)NC(=S)N1 (stereo not drawn) | 104%
COc1cc(-c2ccc(/C=N/NC(=O)c3[nH]c4ccc(Br)cc4c3-c3ccccc3)s2)cc(OC)c1OC | 80.7%

SMILES | growth
COc1cc(/C=C/C(=O)c2nnn(-c3ccc(Cl)cc3)c2C)cc(OC)c1OC | 31.8%
CC1=C(C(=O)OCc2ccccc2)C(c2ccc(-n3cncn3)cc2)n2c(nc3ccccc32)N1 (stereo not drawn) | 86.6%
COc1cc(-c2cc(-c3cccc(OCC(=O)O)c3)[nH]c(=O)c2C#N)cc(OC)c1OC | 102%
CSc1ccc(C(=O)Nc2ccc3nn(/C(C#N)=C/c4ccccn4)nc3c2)cc1 | -1.48% (active)
CSc1ccc(NC(=O)c2ccc3nn(/C(C#N)=C/c4ccccn4)nc3c2)cc1 | -44.2% (active)
CC1CCCCN1CCCNC(=O)N/C(N)=N/c1nc2ccccc2s1 (stereo not drawn) | 75.2%
O=C(O)c1ccc(-c2ccc(/C=N/NC(=O)c3[nH]c4ccc(Br)cc4c3-c3ccccc3)s2)cc1 | 20.2%
CSc1ccccc1NC(=O)c1ccc2nnn(/C(C#N)=C/c3ccccn3)c2c1 | -86.6% (active)
Clc1cccc(Cl)c1/C=C/c1cc(/C=C/c2ccc(Br)cc2)c2ccccc2n1 | 101%
C=C1CC[C@@H]2[C@]3(C)COC(c4cn[nH]c4-c4ccc(OC)cc4)O[C@@H]3CC[C@@]2(C)[C@@H]1C/C=C1/C(=O)OCC1O (stereo partly drawn) | -3.29% (active)
CSc1ccc(C(=O)Nc2ccc3nnn(/C(C#N)=C/c4ccccn4)c3c2)cc1 | 10%
CC(=O)Nc1cccc(Nc2nccc(N[C@@H](C)c3ccccc3)n2)c1 | 9.3% (active)
O=C(N/N=C/c1ccc(-c2ccc(O)cc2)s1)c1[nH]c2ccc(Br)cc2c1-c1ccccc1 | 25.1%
COc1cc(CNC(=O)/C=C/c2ccc3c(c2)OCO3)ccc1OCc1cn(-c2cccc(C(F)(F)F)c2)nn1 | -9.92% (active)
O=C(O)c1ccc(-c2ccc(/C=N/NC(=O)c3[nH]c4ccc(Br)cc4c3-c3ccccc3)o2)cc1 | -15.4% (active)
CCCCOc1ccc(NC(=O)c2sc3nc(C)ccc3c2N)cc1 | 5.4% (active)
Cc1ccc2c(N)c(C(=O)Nc3ccc(-c4ccccc4)cc3)sc2n1 | 73.4%
COc1ccc2nc(Nc3cccc(NC(=O)c4ccc(CN5CCCN(C)CC5)c(C(F)(F)F)c4)c3)ccc2c1 | 2.26% (active)
N#Cc1c(-c2cccnc2)cc(-c2ccc3ccccc3c2)[nH]c1=O | 78%
